An excerpt weighted towards active compounds, which were near 0.43% of everything screened.
GAA glycogen mod: inhibitors or activators of human alpha-glucosidase glycogen cleavage. Potency, µM (top dose mostly 76.4 µM), most hits filed as inhibitors. 0.38% of 300,000 active. P10253. recombinant GAA, glycogen substrate, Amplex Red glucose oxidase fluorescence;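 further: the screen sought inhibitors and activators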
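qHTS, 1536-well; enzyme 4 nM final; cpd up to 77 uM; substrate bovine liver glycogen 30 ug; 50 mM citrate/phosphate pH 5.0, 0.01% Tween-20; 37 C, 40 min; Amplex Red detection 45 min RT; Hill fit → AC50.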
GLA spleen mod: inhibitors or activators of human alpha-galactosidase in spleen homogenate | human spleen homogenate, 4MU-alpha-Gal fluorescence, 40 min | Potency, µM (titrated, usually from 80 µM), most hits filed as inhibitors | 0.008% of 240,000 active | AID 2107
Target sequence (P06280 32-429 limits assumed): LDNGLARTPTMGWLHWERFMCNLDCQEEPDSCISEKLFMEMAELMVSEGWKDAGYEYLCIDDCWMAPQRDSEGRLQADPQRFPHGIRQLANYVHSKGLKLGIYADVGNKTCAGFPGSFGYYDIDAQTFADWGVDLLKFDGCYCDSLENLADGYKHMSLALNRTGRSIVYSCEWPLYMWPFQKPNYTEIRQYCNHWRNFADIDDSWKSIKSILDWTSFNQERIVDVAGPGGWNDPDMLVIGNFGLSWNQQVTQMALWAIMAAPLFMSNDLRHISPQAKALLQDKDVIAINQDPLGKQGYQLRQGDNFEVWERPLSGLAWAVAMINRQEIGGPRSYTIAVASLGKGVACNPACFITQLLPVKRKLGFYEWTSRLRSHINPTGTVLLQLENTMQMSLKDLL
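Inhibition or activation of alpha-galactosidase in human spleen homogenate is scored by 4-MU fluorescence after 40 min at 37C, pH 5.0, with 1 mM substrate. AC50s come from concentration-response fitted to the Hill equation.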
aGlu spleen mod: inhibits or activates alpha-glucosidase in human spleen homogenate. P10253. human spleen homogenate, 4-MU-alpha-glucoside fluorescence. Potency, µM (top dose mostly 79.9 µM), actives largely listed as inhibitors. 0.006% of 240,000 active. AID 2112
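Compounds were titrated against alpha-glucosidase in spleen homogenate at pH 5.0, with 1 mM 4-methylumbelliferyl substrate for 40 min at 37 C. Reactions were quenched with pH 10 NaOH/glycine and fluorescence measured.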
GAA inh: blocks human lysosomal alpha-glucosidase; P10253; purified human GAA, 4-MU-alpha-glucoside fluorescence; Potency, µM (top dose mostly 76.9 µM), most hits filed as inhibitors; 0.005% of 200,000 active; AID 1466
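Fluorescence at Ex 365/Em 440 nm from 4-methylumbelliferone reported enzyme activity after 20 min at room temperature. Reactions used 4 nM enzyme and 400 uM substrate at pH 5.0; curves fitted with the Hill equation.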
GLA inh pH 4.5: inhibitors of human alpha-galactosidase A at pH 4.5. purified enzyme, 4-MU-alpha-Gal fluorescence, pH 4.5. activity change, negative = inhibition, % at 105 µM. 230,000 tested, under 10 active. AID 1467
N370S GC: N370S glucocerebrosidase modulation, Gaucher chaperone candidate; 0.092% of 330,000 active; Potency, µM (series often up to 59.4 µM), most hits filed as inhibitors; P04062; AID 2101; N370S GC spleen homogenate, 4MU-glucoside fluorescence
Each line names hits and unclear results; the compound was inactive in the other large screens. The call rests on the fitted dose curve; in most records, active means well fitted curve in the direction sought with a large enough effect; inconclusive means small, poorly fitted or top-dose-only effect, or another doubt; inactive means no such curve, though single readings can be large; an effect the other way counts as inactive or inconclusive.

O=C(NNc1c2ccccc2nc2ccccc12)c1ccc(O)cc1O	GAA glycogen mod 28µM
COc1ccc(NCc2nnc(SCC(=O)c3ccc(OC)cc3)n2C)cc1	GAA glycogen mod 12µM
Cc1ccc(C(=O)NNc2nc3ccccc3nc2C(F)(F)F)cc1	GAA glycogen mod 16µM
CC(C)(C)C1CCC(OC(=O)CN2CCCCC2)CC1 (stereo not given)	none (no result: GAA inh)
CCOC(=O)c1[nH]c(C)c(C(=O)OCc2ccccc2F)c1C	none (no result: GAA glycogen mod, GLA spleen mod, aGlu spleen mod, GAA inh, GLA inh pH 4.5)
COc1ccc(/C=N/NC(=O)c2nc(-c3ccccc3)cc(-c3ccccc3)n2)cc1OC	none
CCCN1CCC(=O)N(C(CSc2ccc(Br)cc2)c2ccccc2)CC1 (stereo not given)	none (no result: GAA glycogen mod, GAA inh, GLA inh pH 4.5)
O=[N+]([O-])c1ccc(N/N=C/c2c[nH]c3ccccc23)cc1	GAA glycogen mod 18µM (no result: N370S GC)
CC(C)NC(=O)NC(=O)COC(=O)c1cccc(S(=O)(=O)N2CCCCC2)c1	none
COC(=O)Cc1ccc(O)c(N)c1	GAA glycogen mod 5.6µM
COc1ccccc1CNc1nc(-c2ccc3c(c2)OCO3)nc2ccccc12	N370S GC 15.8µM (no result: GAA glycogen mod, GAA inh, GLA inh pH 4.5)
COC(=O)[C@@H](N)Cc1ccc(O)c(O)c1	none (no result: GAA glycogen mod, GAA inh)
c1ccc(-c2nc(NCc3cccnc3)c3ccccc3n2)cc1	N370S GC inconclusive
C#CCn1c(=O)c2c(nc(/C=C/c3cccc(OC)c3)n2C)n(CCCOP(=O)(O)O)c1=O	GLA spleen mod inconclusive (no result: GAA glycogen mod, GAA inh, GLA inh pH 4.5)
CCc1cccc(NC(=O)Nc2cccs2)c1	GAA glycogen mod 28µM
CC1(C)CN(c2ccccc2)N(C(=O)c2ccc(F)cc2)C1=O	none
COc1cccc(CNc2ccc(S(=O)(=O)Nc3nccs3)cc2)c1O	GAA glycogen mod 5.62µM
CCOC(=O)C(CCc1ccccc1)NC(C)C(=O)N1Cc2cc(OC)c(OC)cc2CC1C(=O)O (stereo not given)	none (no result: GAA glycogen mod, GAA inh, GLA inh pH 4.5)
COc1ccc(-n2nnnc2SCC(=O)c2ccc(O)c(O)c2)cc1	GAA glycogen mod 8.8µM
COC(=O)c1[nH]c2ccc(F)cc2c1NS(=O)(=O)c1ccc(F)c(C)c1	none
Cc1ccc(-c2nc(Nc3cccc(O)c3)c3ccccc3n2)cc1	N370S GC inconclusive (no result: GLA spleen mod, aGlu spleen mod, GAA inh, GLA inh pH 4.5)
CCc1cc(-c2n[nH]c(C)c2-c2nc3ccccc3n2C)c(O)c(CN2CCN(C)CC2)c1O	GAA glycogen mod 8.91µM
Cc1ccn2c(NC3CCCC3)c(-c3ccccn3)nc2c1	GAA glycogen mod inconclusive
COc1ccc(CNc2nc(-c3ccccc3)nc3ccccc23)cc1OC	N370S GC 14µM (no result: GLA spleen mod, aGlu spleen mod, GAA inh, GLA inh pH 4.5)
CCOC(=O)c1c(/N=C/c2ccc(C)cc2O)sc2c1CCC2	GAA glycogen mod 14µM
COc1ccc(S(=O)(=O)Nc2cc(C(C)C)c(O)cc2C)cc1	GAA glycogen mod 20µM
COc1ccc(/C=N/c2oc(-c3ccccc3)cc2C#N)cc1OC	GAA glycogen mod 25µM
COc1ccc(-c2cc(-c3ccccc3)nc3c2COc2ccccc2-3)cc1	none (no result: GLA spleen mod, aGlu spleen mod, GAA inh, GLA inh pH 4.5, N370S GC)
Oc1ccc(Nc2nc(-c3ccccc3F)nc3ccccc23)cc1	N370S GC inconclusive (no result: GLA spleen mod, aGlu spleen mod, GAA inh, GLA inh pH 4.5)
O=C1CC(N(O)c2ccccc2)C(=O)N1c1cc(Cl)cc(Cl)c1 (stereo not given)	GAA glycogen mod 22.2µM
O=c1cc(-c2ccccc2)oc2c(O)c(O)ccc12	none (no result: GAA glycogen mod, GAA inh)
Cc1cc(Nc2ccc(Cl)cc2)nc(NCc2ccccc2)n1	N370S GC 22.4µM
C[C@H](Cc1nc2c(cnn2-c2ccccc2Cl)c(=O)[nH]1)C(F)(F)F	none (no result: GAA glycogen mod, GAA inh, GLA inh pH 4.5)
COc1cccc(-c2nc(NCc3ccccc3OC)c3ccccc3n2)c1	N370S GC 14.1µM (no result: GAA glycogen mod, GAA inh, GLA inh pH 4.5)
Cc1[nH]c2ccccc2c1C(=O)CSc1nc2ccccc2c(=O)n1CCCN1CCOCC1	N370S GC 10µM
FC(F)(F)c1ccccc1-c1nc(NCc2cccs2)c2ccccc2n1	none (no result: GAA glycogen mod, GAA inh, GLA inh pH 4.5)
Cc1ccccc1C(=O)NN1C(=O)CSC1=S	GAA glycogen mod inconclusive
O=[N+]([O-])c1ccc(O)c(N=Cc2sc3ccccc3c2O)c1	none
Oc1ccc(C2=Nn3c(nnc3-c3ccco3)SC2)cc1O	GAA glycogen mod 15.8µM
c1ccc(-c2ccc3c(c2)NCCN3)cc1	GAA glycogen mod 8.91µM (no result: GAA inh)
Oc1ccc(N2CCN(c3nc(-c4cccs4)nc4ccccc34)CC2)cc1	GAA glycogen mod 25µM, N370S GC inconclusive (no result: GAA inh)
Oc1cccc(/C=N/N2CCN(c3ccccn3)CC2)c1	GAA glycogen mod inconclusive (no result: GAA inh)
O=C(CSc1nc2ccccc2n1CCc1ccccc1)c1ccc(O)c(O)c1	GAA glycogen mod 4µM
CC(=O)C(Sc1nc(N(C)C)nc(N(C)C)n1)C(=O)Nc1ccccc1 (stereo not given)	GAA glycogen mod 20µM
CC1(C)Cc2c(c(-c3ccccc3)nc3[nH][nH]c(=O)c23)CO1	GAA glycogen mod 5µM
